Data published in the supplement of paper PMC10849652.
The full data set covers some 8,800 targets. This sample favours those with a hit. About 0.5% of all pairs of compound and target were hits. Values without a mark were called inactive.

Compound: C1=CC=C2C(=C1)C3=NNC4=CC=CC(=C43)C2=O
Experiment: log2 fold change, soluble protein after heating vs DMSO (PISA); higher = thermal stabilisation; K562 lysate, 10 uM; active = over 0.2 and 3.5 SD of the protein, either way, in both replicates (recomputed)
How it was run: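 Thermal stability, expressed as log-two fold change relative to solvent controls, is given from duplicates. Crude K562 extract in PBS pH 7.4 with 1 mM MgCl2, at 1 mg/mL protein, was treated with 10 μM compound for 30 min and heated in aliquots for 3 min across 48°C-58°C. After pooling, adjustment to 0.5% NP-40 at 4°C and centrifugation at 21,000xg for 90 min, supernatant protein was measured by TMTpro 16plex LC-MS/MS with channel sums equalised.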

Sequence of UniProt Q9H269 (Q9H269 whole entry, looked up): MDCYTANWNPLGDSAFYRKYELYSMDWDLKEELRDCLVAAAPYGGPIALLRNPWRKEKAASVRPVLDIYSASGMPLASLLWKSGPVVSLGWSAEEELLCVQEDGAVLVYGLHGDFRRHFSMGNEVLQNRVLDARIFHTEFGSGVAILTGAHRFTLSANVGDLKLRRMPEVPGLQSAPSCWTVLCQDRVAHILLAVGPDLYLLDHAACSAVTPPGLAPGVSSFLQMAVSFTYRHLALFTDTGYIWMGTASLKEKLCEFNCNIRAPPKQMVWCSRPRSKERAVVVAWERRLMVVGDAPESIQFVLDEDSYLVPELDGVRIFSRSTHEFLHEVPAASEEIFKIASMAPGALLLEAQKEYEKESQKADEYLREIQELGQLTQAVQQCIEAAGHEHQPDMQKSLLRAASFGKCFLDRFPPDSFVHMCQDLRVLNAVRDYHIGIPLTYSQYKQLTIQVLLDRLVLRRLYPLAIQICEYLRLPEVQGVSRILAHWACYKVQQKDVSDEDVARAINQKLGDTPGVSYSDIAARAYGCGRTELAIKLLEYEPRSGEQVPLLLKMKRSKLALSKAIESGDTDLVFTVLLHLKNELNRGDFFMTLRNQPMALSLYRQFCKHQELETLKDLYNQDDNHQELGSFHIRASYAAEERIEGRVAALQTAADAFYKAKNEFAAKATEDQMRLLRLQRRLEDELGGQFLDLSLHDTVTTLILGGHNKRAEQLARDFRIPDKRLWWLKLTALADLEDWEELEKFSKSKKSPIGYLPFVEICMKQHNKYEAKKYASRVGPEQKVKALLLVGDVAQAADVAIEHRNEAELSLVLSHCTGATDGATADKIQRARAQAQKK
Sequence of UniProt Q9Y484 (Q9Y484 whole entry, looked up): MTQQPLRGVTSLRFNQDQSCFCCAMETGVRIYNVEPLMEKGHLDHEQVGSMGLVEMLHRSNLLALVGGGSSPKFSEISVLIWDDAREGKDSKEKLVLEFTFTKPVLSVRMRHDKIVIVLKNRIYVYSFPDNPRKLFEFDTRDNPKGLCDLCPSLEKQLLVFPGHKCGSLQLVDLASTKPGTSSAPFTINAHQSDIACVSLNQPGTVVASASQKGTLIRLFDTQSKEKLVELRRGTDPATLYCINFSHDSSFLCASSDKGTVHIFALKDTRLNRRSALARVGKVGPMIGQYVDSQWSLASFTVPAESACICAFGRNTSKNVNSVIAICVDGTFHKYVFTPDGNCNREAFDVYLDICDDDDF
Sequence of UniProt Q5VUA4 (Q5VUA4 whole entry, looked up): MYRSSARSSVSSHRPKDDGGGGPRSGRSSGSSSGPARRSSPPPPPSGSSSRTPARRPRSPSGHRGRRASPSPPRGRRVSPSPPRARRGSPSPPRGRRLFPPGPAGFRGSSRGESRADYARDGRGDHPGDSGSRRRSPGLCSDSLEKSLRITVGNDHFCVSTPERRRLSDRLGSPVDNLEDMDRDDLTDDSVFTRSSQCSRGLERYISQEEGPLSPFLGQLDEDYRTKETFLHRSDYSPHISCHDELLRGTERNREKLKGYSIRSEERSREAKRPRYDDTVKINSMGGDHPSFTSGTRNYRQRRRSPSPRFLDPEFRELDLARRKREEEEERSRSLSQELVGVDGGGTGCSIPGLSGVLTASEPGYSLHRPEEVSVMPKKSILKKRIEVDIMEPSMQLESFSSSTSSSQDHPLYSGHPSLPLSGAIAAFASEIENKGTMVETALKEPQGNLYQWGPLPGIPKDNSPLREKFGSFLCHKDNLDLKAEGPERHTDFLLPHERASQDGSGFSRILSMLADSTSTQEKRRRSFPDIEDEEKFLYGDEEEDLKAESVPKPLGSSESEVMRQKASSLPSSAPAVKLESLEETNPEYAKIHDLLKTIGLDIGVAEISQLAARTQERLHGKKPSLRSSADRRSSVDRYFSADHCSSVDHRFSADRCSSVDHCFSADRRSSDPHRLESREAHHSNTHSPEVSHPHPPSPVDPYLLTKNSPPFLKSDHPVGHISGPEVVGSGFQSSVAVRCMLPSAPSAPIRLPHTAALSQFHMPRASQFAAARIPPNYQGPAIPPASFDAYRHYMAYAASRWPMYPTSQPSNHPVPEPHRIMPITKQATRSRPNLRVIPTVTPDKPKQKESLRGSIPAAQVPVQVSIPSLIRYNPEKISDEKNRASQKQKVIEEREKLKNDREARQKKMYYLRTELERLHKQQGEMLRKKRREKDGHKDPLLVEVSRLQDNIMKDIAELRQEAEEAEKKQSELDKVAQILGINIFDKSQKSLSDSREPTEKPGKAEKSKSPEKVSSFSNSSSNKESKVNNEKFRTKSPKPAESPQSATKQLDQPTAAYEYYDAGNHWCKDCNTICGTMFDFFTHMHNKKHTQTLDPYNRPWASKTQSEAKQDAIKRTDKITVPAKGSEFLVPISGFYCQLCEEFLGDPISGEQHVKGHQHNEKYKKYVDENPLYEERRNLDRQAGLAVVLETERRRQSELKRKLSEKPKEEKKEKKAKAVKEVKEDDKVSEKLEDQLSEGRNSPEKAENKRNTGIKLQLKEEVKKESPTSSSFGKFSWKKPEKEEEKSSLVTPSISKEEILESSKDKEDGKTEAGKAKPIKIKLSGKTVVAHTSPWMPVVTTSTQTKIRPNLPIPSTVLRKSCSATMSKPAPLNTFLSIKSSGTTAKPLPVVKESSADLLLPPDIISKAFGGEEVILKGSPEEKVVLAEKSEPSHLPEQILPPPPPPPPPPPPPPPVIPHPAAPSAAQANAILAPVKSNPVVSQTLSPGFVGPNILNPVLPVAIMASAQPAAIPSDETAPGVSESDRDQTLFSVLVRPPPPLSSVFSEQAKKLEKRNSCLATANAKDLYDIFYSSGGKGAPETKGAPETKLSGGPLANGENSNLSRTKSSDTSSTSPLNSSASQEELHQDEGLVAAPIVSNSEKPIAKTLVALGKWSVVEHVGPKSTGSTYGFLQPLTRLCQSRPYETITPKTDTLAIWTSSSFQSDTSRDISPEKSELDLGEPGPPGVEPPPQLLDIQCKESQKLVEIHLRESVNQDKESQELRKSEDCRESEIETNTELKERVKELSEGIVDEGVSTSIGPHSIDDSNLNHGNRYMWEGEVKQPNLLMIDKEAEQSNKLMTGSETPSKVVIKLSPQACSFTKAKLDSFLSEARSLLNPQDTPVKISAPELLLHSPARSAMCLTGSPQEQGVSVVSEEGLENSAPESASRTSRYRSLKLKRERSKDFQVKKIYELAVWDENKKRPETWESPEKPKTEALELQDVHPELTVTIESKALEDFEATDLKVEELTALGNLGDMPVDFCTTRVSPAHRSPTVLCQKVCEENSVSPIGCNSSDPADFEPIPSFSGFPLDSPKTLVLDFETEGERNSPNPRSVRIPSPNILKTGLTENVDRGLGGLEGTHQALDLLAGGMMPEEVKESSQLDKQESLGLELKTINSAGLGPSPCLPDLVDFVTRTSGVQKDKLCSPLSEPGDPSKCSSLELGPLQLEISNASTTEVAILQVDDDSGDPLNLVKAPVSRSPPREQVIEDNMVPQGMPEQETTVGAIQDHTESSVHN
Sequence of UniProt Q08AM6 (Q08AM6 whole entry, looked up): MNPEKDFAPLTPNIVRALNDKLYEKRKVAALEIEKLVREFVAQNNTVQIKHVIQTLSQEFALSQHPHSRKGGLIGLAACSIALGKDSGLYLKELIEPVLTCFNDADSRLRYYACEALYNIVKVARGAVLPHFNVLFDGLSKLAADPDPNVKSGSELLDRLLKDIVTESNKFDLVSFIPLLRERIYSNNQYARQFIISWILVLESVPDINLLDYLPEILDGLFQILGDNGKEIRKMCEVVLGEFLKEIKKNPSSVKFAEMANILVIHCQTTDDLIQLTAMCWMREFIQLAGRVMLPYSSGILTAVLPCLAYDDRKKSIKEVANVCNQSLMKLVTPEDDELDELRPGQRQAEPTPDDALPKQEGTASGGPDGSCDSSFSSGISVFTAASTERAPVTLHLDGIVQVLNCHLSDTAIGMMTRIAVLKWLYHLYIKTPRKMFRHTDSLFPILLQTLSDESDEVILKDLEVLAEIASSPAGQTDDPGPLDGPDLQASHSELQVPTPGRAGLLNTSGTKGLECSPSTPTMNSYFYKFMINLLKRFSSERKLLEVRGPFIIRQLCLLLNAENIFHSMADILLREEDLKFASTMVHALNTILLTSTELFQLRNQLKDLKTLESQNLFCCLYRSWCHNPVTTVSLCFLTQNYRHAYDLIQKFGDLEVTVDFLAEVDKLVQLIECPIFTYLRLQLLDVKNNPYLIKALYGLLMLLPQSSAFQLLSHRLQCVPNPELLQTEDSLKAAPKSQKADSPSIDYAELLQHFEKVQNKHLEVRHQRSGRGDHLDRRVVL
Sequence of UniProt O00258 (O00258 whole entry, looked up): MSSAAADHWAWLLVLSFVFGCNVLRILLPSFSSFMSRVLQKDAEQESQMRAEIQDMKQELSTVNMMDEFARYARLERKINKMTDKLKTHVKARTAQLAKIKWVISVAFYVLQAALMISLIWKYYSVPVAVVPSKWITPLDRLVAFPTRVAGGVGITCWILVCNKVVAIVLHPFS
Sequence of UniProt Q7Z739 (Q7Z739 whole entry, looked up): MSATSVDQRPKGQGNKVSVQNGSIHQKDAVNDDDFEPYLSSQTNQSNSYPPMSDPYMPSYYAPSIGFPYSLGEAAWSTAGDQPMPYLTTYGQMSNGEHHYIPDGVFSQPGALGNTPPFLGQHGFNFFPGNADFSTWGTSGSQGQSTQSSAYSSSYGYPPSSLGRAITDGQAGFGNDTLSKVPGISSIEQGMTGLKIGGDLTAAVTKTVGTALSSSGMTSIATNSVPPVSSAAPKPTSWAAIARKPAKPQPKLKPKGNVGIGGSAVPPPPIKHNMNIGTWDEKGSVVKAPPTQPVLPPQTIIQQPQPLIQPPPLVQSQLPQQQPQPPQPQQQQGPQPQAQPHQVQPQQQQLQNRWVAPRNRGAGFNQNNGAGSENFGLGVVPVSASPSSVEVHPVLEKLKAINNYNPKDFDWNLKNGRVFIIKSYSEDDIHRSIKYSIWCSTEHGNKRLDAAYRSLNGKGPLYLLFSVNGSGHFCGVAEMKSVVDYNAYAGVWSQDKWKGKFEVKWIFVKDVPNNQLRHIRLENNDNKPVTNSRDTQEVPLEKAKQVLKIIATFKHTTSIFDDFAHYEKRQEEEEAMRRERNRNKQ

**Q.** With USP9X (UniProt Q93008) as the target, how does the log2 fold change read?
**A.** Its log2 fold change is -0.019.

**Q.** Which log2 fold change does the source give for ZMYM1 (UniProt Q5SVZ6) here?
**A.** Its log2 fold change is 0.041.

**Q.** How did the log2 fold change turn out when ZNF598 isoform 3 (UniProt Q86UK7) was run?
**A.** The log2 fold change was -0.064.

**Q.** VAV1 (UniProt P15498) was tested. Which log2 fold change did it give?
**A.** Its log2 fold change is -0.082.

**Q.** WDR7 (UniProt Q9Y4E6) was tested. Which log2 fold change did it give?
**A.** The log2 fold change was -0.038.

**Q.** Which log2 fold change does the source give for VPS11 (UniProt Q9H270) here?
**A.** Its log2 fold change is -0.053.

**Q.** ZNF318 (UniProt Q5VUA4) was tested. Which log2 fold change did it give?
**A.** The log2 fold change was 0.004.

**Q.** VAC14 (UniProt Q08AM6) was tested. Which log2 fold change did it give?
**A.** Its log2 fold change is -0.023.

**Q.** For VPS41 (UniProt P49754), which log2 fold change is on record?
**A.** The log2 fold change was -0.033.

**Q.** How did the log2 fold change turn out when ZNHIT6 (UniProt Q9NWK9) was run?
**A.** Its log2 fold change is -0.068.

**Q.** Which log2 fold change does the source give for ZZEF1 (UniProt O43149) here?
**A.** The log2 fold change was -0.017.

**Q.** Which log2 fold change does the source give for VPS16 (UniProt Q9H269) here?
**A.** The log2 fold change was -0.075.

**Q.** How did the log2 fold change turn out when ZHX1 (UniProt Q9UKY1) was run?
**A.** Its log2 fold change is -0.077.

**Q.** Which log2 fold change does the source give for ZC3H13 (UniProt Q5T200) here?
**A.** Its log2 fold change is -0.045.

**Q.** Which log2 fold change does the source give for VRK1 (UniProt Q99986) here?
**A.** Its log2 fold change is -0.02.

**Q.** VPS54 (UniProt Q9P1Q0) was tested. Which log2 fold change did it give?
**A.** Its log2 fold change is -0.114.

**Q.** Which log2 fold change does the source give for WDR45 isoform 2 (UniProt Q9Y484) here?
**A.** The log2 fold change was -0.016.

**Q.** For XAB2 (UniProt Q9HCS7), which log2 fold change is on record?
**A.** Its log2 fold change is -0.041.

**Q.** YTHDF3 (UniProt Q7Z739) was tested. Which log2 fold change did it give?
**A.** The log2 fold change was 0.003.

**Q.** For XPO6 (UniProt Q96QU8), which log2 fold change is on record?
**A.** Its log2 fold change is -0.072.

**Q.** For WRB (UniProt O00258), which log2 fold change is on record?
**A.** The log2 fold change was 0.049.

**Q.** How did the log2 fold change turn out when XPOT (UniProt O43592) was run?
**A.** The log2 fold change was -0.021.

**Q.** Which log2 fold change does the source give for VPS18 (UniProt Q9P253) here?
**A.** The log2 fold change was -0.076.
